Bioassay records as filed in PubChem.
This excerpt belongs to a sample that is enriched for hits.
Algae TAG accum = inducers of TAG accumulation in Chlamydomonas, primary screen, qHTS, Chlamydomonas reinhardtii. calls only at 10 µM (by protocol). AID 1159537, 2015. 0.84% of 44,000 active. Nile Red fluorescence, 72 h; call rule not given here;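 further: hits raise Nile Red signal meaning more stored TAG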
Large screens that a line does not name were inactive.

COc1ccc(CN2CCN(c3ccccc3F)CC2)cc1C	none
COc1ccc(N2CCN(Cc3ccc([N+](=O)[O-])cc3)CC2)cc1	none
Cc1ccccc1N1CCN(Cc2cccc([N+](=O)[O-])c2)CC1	none
Cc1ccc2c(c1)c(=O)c1c3n2CCN(CC#N)C3CC1 (stereo not drawn)	none
CN1CCN(Cc2ccccc2)CC1	none
O=[N+]([O-])c1cccc(CN2CCN(c3ccc(F)cc3)CC2)c1	none
COc1ccccc1N1CCN(Cc2ccc(Br)cc2)CC1	none
CN1CCN(Cc2c(Cl)cccc2Cl)CC1	none
CN(C)c1ccc(CN2CCN(c3ccccc3Cl)CC2)cc1	none
CCc1nc2ccccc2c(=O)n1-c1cccc([N+](=O)[O-])c1	none
COc1ccc(CCN(C)Cc2ccccc2C)cc1OC	none
Cc1cccc(N2CCN(CCc3ccccc3)CC2)c1C	none
COc1ccc(CN2CCN(c3cccc(OC)c3)CC2)cc1	none
c1ccc(CNCCc2ccc3c(c2)OCO3)cc1	none
CCC(C)N1CCN(Cc2ccccc2)CC1 (stereo not drawn)	none
Cc1ccc(CN2CCN(c3ccc(Cl)cc3)CC2)cc1	none
CCC1C(=O)NC(=O)N(c2ccccc2)C1=O (stereo not drawn)	none
CN1CCN(Cc2ccc(Cl)cc2)CC1	none
COc1ccc(O)c(CN2CCN(Cc3ccccc3)CC2)c1	none
COc1cccc(N2CCN(Cc3ccc([N+](=O)[O-])cc3)CC2)c1	Algae TAG accum active
COc1ccc(CN2CCN(CCO)CC2)cc1C	none
O=[N+]([O-])c1ccc(N2CCN(Cc3ccc(Cl)cc3)CC2)cc1	none
O=Cc1nc2ccccc2n1Cc1ccc(Cl)cc1Cl	none
C(#CCN1CCOCC1)COc1ccccc1	none
CC(C)c1ccc(CN2CCN(C)CC2)cc1	Algae TAG accum active
Oc1ccc(CN2CCN(Cc3ccccc3)CC2)cc1	Algae TAG accum active
Cc1ccccc1N1CCN(Cc2ccc([N+](=O)[O-])cc2)CC1	Algae TAG accum active
CCc1ccc(CN2CCN(C(C)C)CC2)cc1	none
CN1CCN(c2cc(N3CCCC3)ccc2[N+](=O)[O-])CC1	none
O=[N+]([O-])c1ccc(CN2CCN(c3ccc(Cl)cc3)CC2)cc1	none
Fc1ccccc1N1CCN(Cc2cccc(Cl)c2)CC1	none
CN(C)c1ccc(CN2CCN(c3ccc(F)cc3)CC2)cc1	none
CC(C)N1CCN(Cc2ccc3c(c2)OCO3)CC1	none
CCN(C(=O)C(Cl)(Cl)Cl)c1ccccc1C	none
Fc1ccccc1N1CCN(Cc2ccc(Cl)cc2)CC1	none
c1ccc(CN2CCN(C3CCCCC3)CC2)cc1	Algae TAG accum active
COc1ccccc1CNCCc1ccc(OC)c(OC)c1	none
Cc1ccccc1CN1CCN(c2cccc(Cl)c2)CC1	none
CCc1ccc(CN2CCN(C)CC2)cc1	none
c1ccc(CN2CCN(c3ccccc3)CC2)cc1	none
COc1ccccc1-n1c(Cc2cccc([N+](=O)[O-])c2)nc2ccccc2c1=O	none
O=[N+]([O-])c1ccc(CN2CCN(c3ccccc3)CC2)cc1	Algae TAG accum active
CCOc1ccccc1N1CCN(Cc2cccc(O)c2)CC1	none
OC1CCN(CCc2ccccc2)CC1	none
Nc1ccc([N+](=O)[O-])cc1C(=O)c1ccccc1	none
c1ccc(CN2CCN(Cc3ccc4c(c3)OCO4)CC2)cc1	none
COc1ccc(OC)c(CNCCc2ccc([N+](=O)[O-])cc2)c1	Algae TAG accum active
COCC(=O)Nc1ccc(Cl)cc1C(=O)c1ccccc1	none
Cc1ccc(CN2CCN(c3ccc(F)cc3)CC2)cc1	Algae TAG accum active
COc1ccc(OC)c(CNCCc2cccc(F)c2)c1	none
COc1ccccc1N1CCN(Cc2ccc(Cl)cc2)CC1	Algae TAG accum active
OCCN1CCN(Cc2ccccc2)CC1	none
CCc1ccc(CN2CCN(c3ccccc3OC)CC2)cc1	none
CN1CCN(c2ccccc2[N+](=O)[O-])CC1	none
Fc1ccc(CN2CCN(c3ccccc3)CC2)cc1	none
CN1CCN(c2ccc([N+](=O)[O-])c(N3CCCCC3)c2)CC1	Algae TAG accum active
OCCN1CCN(Cc2ccccc2F)CC1	none
Cc1ccccc1N1CCN(Cc2ccc(Cl)cc2)CC1	none
CCc1ccc(CN2CCN(CCO)CC2)cc1	Algae TAG accum active
CN(C)c1ccc(CN2CCN(Cc3ccccc3)CC2)cc1	none
Fc1ccc(CN2CCN(c3ccccc3Cl)CC2)cc1	Algae TAG accum active
O=C(N1CCc2ccccc21)C(Cl)(Cl)Cl	none
N/C(=N/[N+](=O)[O-])N1CCN(S(=O)(=O)c2ccc([N+](=O)[O-])cc2)CC1	none
Oc1ccc(Br)cc1CN1CCN(Cc2cccc(F)c2)CC1	none
Cc1ccc(N2CCN(CCc3ccccc3)CC2)cc1	Algae TAG accum active
CC1CCC(N2CCOCC2)CC1 (stereo not drawn)	none
COc1ccc(CCN(C)Cc2cc(OC)c(O)c([N+](=O)[O-])c2)cc1OC	none
c1ccc2c(CN3CCCCCCC3)c[nH]c2c1	none
Fc1ccccc1N1CCN(Cc2ccccc2Cl)CC1	none
COc1cccc(CN2CCN(c3cccc(C)c3C)CC2)c1	none
CCN1CCN(C2CC3CCC2C3)CC1 (stereo not drawn)	none
Fc1ccc(N2CCN(Cc3ccccc3)CC2)cc1	Algae TAG accum active
C(#CCN1CCCCC1)COc1ccccc1	Algae TAG accum active
O=[N+]([O-])c1cccc(CN2CCN(Cc3ccccc3)CC2)c1	none
O=[N+]([O-])c1cc(Cl)ccc1N1CCN(Cc2ccccc2)CC1	none
